# PubChem BioAssay (NCATS)
# Records with an inconclusive call do not appear. Values without a mark were called inactive. Calls come from the whole dose curve; as a rule, active = well fitted cell-killing curve with a large enough effect; inconclusive = small, poorly fitted or top-dose-only effect, or effect the other way; inactive = flat fitted curve, though single readings scatter.
# Test system: Tov-21-G
# Assay: Primary qHTS to identify gynecologic anti-cancer compounds using libraries of approved drugs and bioactive compounds (AID 1345084); note: nearly all actives have a fitted effect of over 55% in size
# Settings: Gynecologic cancer cell panel viability, ATPlite luminescence, 48 h; series mostly up to 57.5 µM; activity change, negative = cytotoxicity: at the top concentration
# Outline: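 Measured: luminescence after ATPlite addition (15 min, RT). Exposure: 48 h, 37 C, 5% CO2.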
# % is set by controls: 0 for no effect and ±100 for the full control effect.
row,Compound,"activity change, negative = cytotoxicity"
1,COC(=O)C1=CO[C@@H](O[C@@H]2O[C@H](CO[C@@H]3O[C@H](CO)[C@@H](O)[C@H](O)[C@H]3O)[C@@H](O)[C@H](O)[C@H]2O)[C@@H]2C(CO)=CC[C@H]12,0.974% [at 25.3 µM]
2,CSCC1OC(n2cnc3c(=O)[nH]cnc32)C(O)C1O (centres undefined),-0.211%
3,COc1cc(C)c(C(=O)OC2C(C)OC(OC3CCC(C)C4C3C=C(C)C3/C(C)=C\CC/C(C)=C/C5(C)C=C(C(=O)O)C(C)CC56OC(=O)/C(=C(\O)C34C)C6=O)C(O)C2O)c(OC)c1 (centres undefined),1.13% [at 11.6 µM]
4,OC[C@H]1O[C@@H](OCc2ccccc2)[C@H](O[C@@H]2OC[C@@H](O)[C@H](O)[C@H]2O)[C@@H](O)[C@@H]1O,8.98% [at 25.3 µM]
5,Nc1ccc(-n2nc(C(F)(F)F)cc2C(F)(F)F)cc1,-1.94%
6,Oc1ccc(CC2NCCc3cc(O)c(O)cc32)cc1 (centres undefined),9.04%
7,NCCCCN(Cc1nc2ccccc2[nH]1)[C@H]1CCCc2cccnc21,-0.25% [at 25.3 µM]
8,C/C(=C\C1CCC(C)C2CCC3(C)OC123)C(=O)O (centres undefined),18.2%
9,CC1=C2C3OC(=O)C(C)C3(O)CCC2(C)CCC1 (centres undefined),1.3%
10,O=C(N[C@H](Cc1ccccc1)C(=O)O)c1sc2cc(F)ccc2c1Cl,0.529%
11,CC(=O)c1ccc(O[C@@H]2O[C@H](CO[C@@H]3OC[C@@H](O)[C@H](O)[C@H]3O)[C@@H](O)[C@H](O)[C@H]2O)cc1,9.92% [at 25.3 µM]
12,C=C1C[C@H](O)[C@@H](O)[C@@]2(C)C1[C@@H](O)[C@H]1OC(=O)C3[C@@H](C)[C@@H](O)[C@H](O)C2[C@]31C (some centres undefined),1.08% [at 38.5 µM]
13,CCCC/C=C\CCCCCc1cc(=O)c2ccccc2n1C,12% [at 38.5 µM]
14,Cn1cc(Nc2cnccc2C(=O)O)c2cccnc21,5.02%
15,C[C@H]1[C@H](C)C[C@@H](C(=O)O)C2CC[C@]3(C)C(=CC[C@@H]4[C@@]5(C)CC[C@H](O)C(C)(C)[C@@H]5CC[C@]43C)[C@@H]21 (some centres undefined),13.1%
16,C=CC(C)(O)CC/C=C(\C)C(=O)O[C@@H]1[C@@H](O)[C@H](OC(C)(C=C)CC/C=C(\C)C(=O)O)O[C@H](CO)[C@H]1OC(=O)/C(C)=C/CCC(C)(O)C=C (some centres undefined),-6.91% [at 25.3 µM]
17,CC1(C)CC[C@]2(C(=O)O[C@@H]3O[C@H](CO)[C@@H](O)[C@H](O)[C@H]3O)CC[C@]3(C)C(=CCC4[C@@]5(C)CC[C@H](O[C@@H]6O[C@H](C(=O)O)[C@@H](O)[C@H](O)[C@H]6OC6OC(CO)C(O)C(O)C6O)C(C)(C)C5CC[C@]43C)[C@@H]2C1 (some centres undefined),6.86% [at 11.6 µM]
18,COc1cccc(C)c1C(=O)O[C@@H]1C[C@H](O[C@H]2[C@H](O)C[C@H](O[C@@H]3CCC[C@H]4[C@H]3C=C[C@@H]3CCCC/C=C/[C@H]5C=C(C(=O)O)[C@@H](C)C[C@@]56OC(=O)C(=C6O)OC(=O)[C@@]34C)O[C@@H]2C)O[C@H](C)[C@H]1O,11.1% [at 11.6 µM]
19,CC(C)CC(=O)OC[C@@]1(O)C[C@@]23CC[C@H]4[C@@](C)(CCC[C@@]4(C)C(=O)O)[C@@H]2CC[C@@H]1C3,-2.37% [at 25.3 µM]
20,C=C[C@H]1[C@H](O[C@@H]2O[C@H](CO)[C@@H](O)[C@H](O)[C@H]2O)OC=C(C(=O)OC)[C@H]1CC=O,0.73% [at 38.5 µM]
21,C=C1C(=O)OC2CC(COC(=O)C(C)C)=C(C(C)CCCOC(C)=O)[C@@H](OC(C)=O)C12 (some centres undefined),-11.5% [at 25.3 µM]
22,CC1=C2C(=O)C=C(CO[C@@H]3O[C@H](CO)[C@@H](O)[C@H](O)[C@H]3O)[C@@H]2[C@H]2OC(=O)[C@H](C)[C@@H]2[C@@H](O)C1,2.08% [at 25.3 µM]
23,C=C1C(=O)O[C@@H]2CC(C)=C([C@@H](C)CCCOC(C)=O)[C@@H](O)[C@H]12,0.412% [at 38.5 µM]
24,CC1=COC(OC2OC(CO)C(O)C(O)C2O)C2C(CO)CC(OC(=O)/C=C/c3ccc(O)cc3)C12 (centres undefined),-18.7% [at 25.3 µM]
25,COc1cccc(OC)c1-c1ccc(C[C@H](NC(=O)c2c(Cl)cccc2Cl)C(=O)O)cc1,0.534%
26,C/C=C/C(=O)OC1/C=C/C(O)C(OC(C)=O)CCC(=O)OC1C (centres undefined),2.53% [at 38.5 µM]
27,CC1(C)[C@H]2C[C@H](C/C=C\CCCC(=O)O)[C@@H](NC(=O)c3csc4ccc(O)cc34)[C@@H]1C2,1.74%
28,CC(=O)/C=C/C1C(C)CC(O[C@@H]2O[C@H](CO)[C@@H](O)[C@H](O)[C@H]2O)CC1(C)C (some centres undefined),17.2% [at 38.5 µM]
29,COC(=O)c1ccccc1O[C@@H]1O[C@H](CO[C@@H]2OC[C@@H](O)[C@H](O)[C@H]2O)[C@@H](O)[C@H](O)[C@H]1O,4.87% [at 25.3 µM]
